From PubChem BioAssay AID1159580 (chemical genetic matrix, 2015)
Values joined by “and” are separate entries in the source; they are usually repeats but may differ in a detail not shown here. Identical values can stand only once. Hit rate of the full screen: of about 5,500 compounds, about 2,000 (36%) were called active. About 18% were inconclusive and are not listed. No stated cut-off is given here; in the data, active means normalized growth mostly below about 0.91 (no sharp cut-off); inconclusive means no clear call, values can overlap the other calls; inactive means mostly above about 0.92. The list shows a part of the results.

Test: chemical genetic growth profiling, strain panel (AID 1159580);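 further: tested at 20 µM; growth read once vehicle control cultures reached saturation at 30 °C; 1 = growth at the plate median or of vehicle wells; lower values mean less growth of the strain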
Settings: S. cerevisiae deletion strains, growth OD

Measured: normalized growth

CC[N+](C)(C)c1cccc(O)c1
inactive: locus YAL013W, strain DEP1, active compounds read low 0.992 and 1.06 | locus YAL021C, strain ccr4, active compounds read low 1.02 | locus YAL026C, strain drs2, active compounds read low 0.993 | locus YAL030W, strain snc1, active compounds read low 1.01 | locus YAL040C, strain CLN3, active compounds read low 0.997 | locus YBL061C, strain skt5, active compounds read low 1 | locus YBR009C, strain hhf1, active compounds read low 0.964 | locus YBR021W, strain FUR4, active compounds read low 0.996 | locus YBR023C, strain chs3, active compounds read low 1.02 | locus YBR171W, strain sec66, active compounds read low 1 | locus YBR229C, strain ROT2, active compounds read low 0.983 | locus YBR231C, strain swc5, active compounds read low 1.03 | locus YBR279W, strain paf1, active compounds read low 1.01 | locus YCL011C, strain gbp2, active compounds read low 1.02 | locus YCL016C, strain dcc1, active compounds read low 1.02 | locus YCL029C, strain bik1, active compounds read low 0.966 | locus YCL061C, strain MRC1 (second series), active compounds read low 1 | locus YCL061C, strain MRC1, active compounds read low 1.02 | locus YCL069W, strain vba3, active compounds read low 1.01 | locus YCR088W, strain abp1, active compounds read low 1.01 | locus YDL005C, strain med2, active compounds read low 1.02 | locus YDL035C, strain GPR1, active compounds read low 1.01 | locus YDL040C, strain nat1, active compounds read low 1.01 | locus YDL074C, strain BRE1, active compounds read low 0.984 | locus YDL101C, strain DUN1, active compounds read low 0.979 | locus YDL134C, strain PPH21, active compounds read low 0.984 | locus YDL185W, strain tfp1, active compounds read low 0.972 | locus YDL192W, strain arf1, active compounds read low 0.992 | locus YDR001C, strain nth1, active compounds read low 1 | locus YDR069C, strain doa4, active compounds read low 1.02 | locus YDR101C, strain arx1, active compounds read low 0.966 | locus YDR137W, strain rgp1, active compounds read low 1.04 | locus YDR150W, strain NUM1, active compounds read low 0.996 and 1 | locus YDR159W, strain sac3, active compounds read low 0.993 | locus YDR162C, strain NBP2, active compounds read low 0.999 | locus YDR195W, strain ref2 1.01 | locus YDR297W, strain sur2, active compounds read low 1.01 | locus YDR318W, strain mcm21, active compounds read low 0.971 | locus YDR334W, strain swr1, active compounds read low 1.01 | locus YDR335W, strain msn5, active compounds read low 1.01 | locus YDR363W, strain ESC2, active compounds read low 1.01 | locus YDR388W, active compounds read low 0.978 | locus YDR392W, strain spt3, active compounds read low 0.92 | locus YDR502C, strain sam2, active compounds read low 0.975 | locus YEL003W, strain gim4, active compounds read low 0.995 | locus YEL037C, strain rad23, active compounds read low 0.999 | locus YEL061C, strain CIN8 (second series), active compounds read low 1.01 | locus YEL061C, strain CIN8, active compounds read low 0.994 | locus YER002W, strain NOP16, active compounds read low 0.998 | locus YER015W, strain faa2, active compounds read low 0.999 | locus YER016W, strain bim1, active compounds read low 1.01 | locus YER110C, active compounds read low 0.97 | locus YER111C, strain swi4, active compounds read low 0.998 | locus YER155C, strain BEM2 (second series), active compounds read low 1.02 | locus YER155C, strain BEM2, active compounds read low 0.949 | locus YER167W, strain BCK2, active compounds read low 0.995 | locus YFR010W, strain ubp6, active compounds read low 1 | locus YGL078C, strain dbp3, active compounds read low 0.982 | locus YGL086W, strain mad1, active compounds read low 1 | locus YGL167C, strain pmr1, active compounds read low 1.01 | locus YGL173C, strain kem1, active compounds read low 1.02 | locus YGL227W, strain vid30, active compounds read low 1.02 | locus YGL240W, strain doc1, active compounds read low 1.03 | locus YGL248W, strain PDE1, active compounds read low 0.997 | locus YGL253W, strain hxk2, active compounds read low 1.02 | locus YGR078C, strain PAC10, active compounds read low 0.995 and 0.986 | locus YGR135W, strain pre9, active compounds read low 0.973 | locus YGR229C, strain SMI1, active compounds read low 1.01 | locus YGR252W, strain gcn5, active compounds read low 1.06 | locus YHR013C, strain ard1, active compounds read low 1.06 | locus YHR027C, strain rpn1, active compounds read low 1.01 | locus YHR030C, strain SLT2, active compounds read low 0.988 and 1.01 | locus YHR079C, strain IRE1 (second series), active compounds read low 0.982 | locus YHR079C, strain IRE1, active compounds read low 0.99 | locus YHR094C, strain hxt1, active compounds read low 0.976 | locus YHR129C, strain ARP1, active compounds read low 0.987 | locus YHR142W, strain chs7, active compounds read low 1 | locus YHR200W, strain rpn10, active compounds read low 0.968 | locus YIL066C, strain RNR3, active compounds read low 0.985 | locus YIL073C, strain SPO22, active compounds read low 0.982 | locus YIL125W, strain kgd1, active compounds read low 0.997 | locus YIR030C, strain dcg1, active compounds read low 0.974 | locus YJL092W, strain hpr5, active compounds read low 1.01 | locus YJL095W, strain BCK1 (second series), active compounds read low 1.01 | locus YJL095W, strain BCK1, active compounds read low 0.973 and 1.02 | locus YJL115W, strain asf1, active compounds read low 1.01 | locus YJL129C, strain trk1, active compounds read low 1.02 | locus YJL134W, strain LCB3, active compounds read low 0.991 | locus YJL154C, strain vps35, active compounds read low 1 | locus YJL164C, strain tpk1, active compounds read low 0.996 | locus YJL166W, strain qcr8, active compounds read low 1.04 | locus YJL168C, strain set2, active compounds read low 0.979 | locus YJL187C, strain SWE1 (second series), active compounds read low 0.977 | locus YJL187C, strain SWE1, active compounds read low 1.01 | locus YJR043C, strain POL32, active compounds read low 0.984 | locus YJR066W, strain TOR1, active compounds read low 0.931
